Screening data from PubChem.
This is a sample that favours compounds with a hit; in the whole collection about 1.9% have one here.
bovine MsrA act: activators of bovine methionine sulfoxide reductase A; AID 602163; hit rate 0.3% among 360,000; activation, % at 10.6 µM; purified bovine MsrA, absorbance read-out; in the data active means activation above about 7.5%;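 further: 0% = vehicle and 100% = reference activator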
PLC-beta3 inh: blocks human PLC-beta3 enzyme activity; Q01970; Purified PLC-beta3, fluorogenic substrate, fluorescence; inhibition, % at 12.2 µM; hit rate 0.18% among 370,000; in the data active means inhibition above about 11%;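 further: 0% = median of compound wells on plate and 100% = full blocker control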
PLC-gamma1 inh: blocks human PLC-gamma1 enzyme activity. AID 720700. purified PLC-gamma1, fluorogenic substrate, fluorescence. hit rate 0.84% among 370,000. inhibition, % at 12.2 µM. P19174; in the data active means inhibition above about 9.5%
Target sequence (P19174 whole entry, looked up): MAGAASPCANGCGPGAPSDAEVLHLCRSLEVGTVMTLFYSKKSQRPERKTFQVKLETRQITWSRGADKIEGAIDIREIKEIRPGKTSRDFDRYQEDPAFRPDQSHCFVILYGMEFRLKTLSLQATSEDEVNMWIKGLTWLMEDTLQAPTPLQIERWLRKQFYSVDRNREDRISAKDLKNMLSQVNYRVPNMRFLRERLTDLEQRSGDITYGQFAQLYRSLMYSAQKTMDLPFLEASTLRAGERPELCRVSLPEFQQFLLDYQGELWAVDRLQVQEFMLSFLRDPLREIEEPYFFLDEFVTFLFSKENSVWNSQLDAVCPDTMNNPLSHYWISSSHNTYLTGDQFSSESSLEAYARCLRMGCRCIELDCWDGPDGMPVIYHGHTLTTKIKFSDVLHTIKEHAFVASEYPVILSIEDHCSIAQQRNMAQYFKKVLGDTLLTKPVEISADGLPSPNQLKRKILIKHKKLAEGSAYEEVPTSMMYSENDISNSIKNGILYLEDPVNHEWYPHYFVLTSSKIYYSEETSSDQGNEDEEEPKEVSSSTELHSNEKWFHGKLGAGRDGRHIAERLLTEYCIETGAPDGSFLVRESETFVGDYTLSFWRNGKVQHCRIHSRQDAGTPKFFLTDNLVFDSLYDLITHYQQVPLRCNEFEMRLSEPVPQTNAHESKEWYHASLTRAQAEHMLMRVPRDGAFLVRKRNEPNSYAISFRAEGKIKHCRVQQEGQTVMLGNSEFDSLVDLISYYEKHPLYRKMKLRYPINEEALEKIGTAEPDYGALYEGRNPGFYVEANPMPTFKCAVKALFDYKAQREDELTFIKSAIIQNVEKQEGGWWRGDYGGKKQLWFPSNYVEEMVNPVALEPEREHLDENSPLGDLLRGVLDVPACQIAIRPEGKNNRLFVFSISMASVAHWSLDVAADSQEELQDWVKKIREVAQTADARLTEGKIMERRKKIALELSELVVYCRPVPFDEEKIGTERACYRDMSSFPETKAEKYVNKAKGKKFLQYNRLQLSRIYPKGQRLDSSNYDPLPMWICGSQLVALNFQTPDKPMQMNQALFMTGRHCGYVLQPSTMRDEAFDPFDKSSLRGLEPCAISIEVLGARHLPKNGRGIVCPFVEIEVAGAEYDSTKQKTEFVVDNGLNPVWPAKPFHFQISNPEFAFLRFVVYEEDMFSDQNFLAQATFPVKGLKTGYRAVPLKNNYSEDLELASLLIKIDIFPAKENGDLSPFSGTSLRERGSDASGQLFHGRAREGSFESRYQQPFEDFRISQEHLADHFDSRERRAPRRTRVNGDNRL
MsrA inhibitor: bovine MsrA inhibition; purified bovine MsrA, absorbance read-out; inhibition, % at 15.5 µM; hit rate 0.75% among 360,000; AID 651718;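 further: 0% = vehicle wells with enzyme and 100% = reference inhibitor wells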
MsrA inh confirm: confirmation of bovine MsrA inhibitors; shares compounds with MsrA inhibitor; hit rate 41% among 2,300; AID 651822; purified bovine MsrA, absorbance read-out; inhibition, % at 15.5 µM;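 further: coupled to thioredoxin reductase with NADPH and selenocystamine and DMSO as substrate; 0% = vehicle only and 100% = full effect of reference inhibitor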
* marks the source's active call; other numbers are inactive results; i = inactive; nt = not tested or not shown. Unless noted, no stated cut-off is given here; in the data, active means inhibition above about 4.5%; inactive means the rest.

SMILES	bovine MsrA act	PLC-beta3 inh	PLC-gamma1 inh	MsrA inhibitor	MsrA inh confirm
CCOC(=O)C1=C(C(=O)OCC)C2N(Cc3ccc(C#N)cc3)c3ccccc3[C@@]23C[C@@H](C(=O)OC)N(S(=O)(=O)c2ccccc2C)C3=N1 (stereo partly specified)	nt	-1	-3	2	nt
CCCCCCCCN1C(=O)[C@@H](CC(=O)N2CCN(C(=O)C3CC3)CC2)C[C@@]2(C(=O)OC)C1=C[C@H](C1CCCC1)O[C@@H]2C	nt	1	1	-1	nt
COc1ccc(CN2CCC[C@]3(N[C@H](c4ccc(C)cc4)[C@@H]4C(=O)N(C)C(=O)[C@@H]43)C2=O)cc1	-2	1	-2	-1	nt
Cc1ccccc1-n1c(SCc2cccc(F)c2)nc2[nH]ncc2c1=O	-2	1	5	7.2*	8.0*
CCc1cc(C(=O)Cc2nc3ccccc3[nH]2)c(O)cc1O	-2	-63	-48	5.0*	4
C[C@@H]1CN([C@H](C)CO)C(=O)c2c(c3ccccc3n2C)-c2ccccc2CO[C@@H]1CN(C)C(=O)CCN(C)C	nt	0	3	1	nt
COCCCNC(=S)N(CCCO)Cc1cc2cc3c(cc2[nH]c1=O)OCCO3	-2	-44	-34	5.0*	2
CC(=O)c1c(C)[nH]c(C2=NNC(=NCc3ccccc3)SC2)c1C	-11	-18	-15	5.0*	2
CCOc1ccc(N(C)S(=O)(=O)c2cc(-c3cc(C)no3)ccc2CC)cc1	-2	-8	-3	15*	15*
CN(C)CCCNC(=S)Nc1ccc(-c2ccccc2)cc1	-2	-5	5	0	nt
O=S1(=O)CCSC[C@@H](CN2CCCC2)N1	nt	2	3	0	nt
O=C(Nc1cnn(Cc2ccc(F)cc2)c1)c1cnccn1	-1	8	8	1	nt
Cc1nc2ccccn2c(=O)c1NC(=O)c1ccco1	-1	-30	-23	4.8*	2
COc1ccc(NC(=O)C2=CC(c3ccc(OC)cc3)=NS(=O)(=O)N2C)cc1	-2	-2	1	5.4*	2
COC(=O)[C@]12C[C@H](CC(=O)N3CCOCC3)C(=O)N(CCC3=CCCCC3)C1=C[C@H](COCc1ccccc1)O[C@@H]2C	nt	4	3	0	nt
COc1ccc(/C=C/C(=O)c2ccncc2)c2ccccc12	0	-48	-34	8.3*	-1
Cc1ccc(NC(=O)C2CCN(S(C)(=O)=O)CC2)cc1Cl	-2	-7	2	0	nt
O=C(OCCN1CCN(C2CN(Cc3cn(Cc4ccccc4Cl)nn3)S(=O)(=O)C2)CC1)c1cccs1 (stereo unspecified)	nt	1	-1	nt	nt
CC(/C=C/c1ccc2c(c1)OCO2)=N/NC(=O)c1ccc(C)nc1	-2	-77	-60	5.4*	7.1*
COC(=O)/C=C1/S/C(=N/NC(=O)c2ccccc2C)NC1=O	-2	-22	-8	6.7*	3
Cc1cc[n+](-c2[nH]c(=O)sc2/C=N/N=C(\[O-])c2ccccc2)cc1	-6	-303	0	5.0*	4
COc1ccc(C(=O)Nc2ccc(OC)c([N+](=O)[O-])c2)cc1Br	-4	4	3	0	nt
Cc1cc(/C=C(/C#N)c2nc3ccccc3[nH]2)c(C)n1-c1ccccc1C(=O)O	-2	-126	-84	2	nt
CC(=O)c1ccc(N2CCN(C(=O)C3CCCN(S(=O)(=O)c4cnc[nH]4)C3)CC2)cc1 (stereo unspecified)	-6	2	0	5.1*	3
COc1ccc(C(=O)N/C(=C\c2cn(C)c3ccccc23)C(=O)NCCCN2CCOCC2)cc1	-7	-10	2	5.3*	3
SMILES	bovine MsrA act	PLC-beta3 inh	PLC-gamma1 inh	MsrA inhibitor	MsrA inh confirm
COc1ccc(C2=NS(=O)(=O)N(C)C(C(=O)NCc3ccccn3)=C2)cc1	-1	-71	-53	4.7*	3
Cn1cc(C(=O)N/N=C/C=C/c2ccccc2)ccc1=O	-4	1	2	9.7*	5.1*
CCCCOC(=O)C1CN(c2ccccc2)N=C1C(=O)OCC (stereo unspecified)	0	i	i	53*	2
Cn1c(=O)c2c(ncn2CC(=O)N/N=C/c2ccco2)n(C)c1=O	-7	-5	-4	1	nt
CCOC(=O)CN1C(=O)[C@]2(OCCC=C[C@H]2C)c2cc(OC)ccc21	nt	0	2	2	nt
CCCCNc1c(-c2cccc(-c3ccc(OC)cc3)c2)nc2ccc(C)cn12	-1	i	i	0	nt
CC(C(=O)Nc1ccccc1Br)c1ccc([N+](=O)[O-])cc1 (stereo unspecified)	-14	2	0	0	nt
Cc1ccc(/C=C(\C#N)C(=O)NC(C)C)o1	-17	-3	5	6.1*	5.0*
Cn1cc(/C=C(\NC(=O)c2ccccc2Cl)C(=O)NCCN2CCOCC2)c2ccccc21	-12	-9	-3	4.8*	4
CCOC(=O)C1CCCN(C(=O)c2cnn3c(C(F)F)cc(-c4ccc(C)cc4)nc23)C1 (stereo unspecified)	6	-214	-170	29*	23*
Cc1ccc(/C=N/NC(=O)c2ccncc2)o1	-2	-2	4	5.7*	4.6*
CC(=O)c1ccc(S(=O)(=O)N2CCN(C(=O)C(=O)c3cccc(C(F)(F)F)c3)CC2)cc1	nt	-4	0	0	nt
CN(C)c1ccc(/C=N/NC(=O)c2ccc3c(c2)OCCO3)cc1	-4	-294	-198	5.0*	5.5*
COc1cc(/C=N/NC(=O)c2ccc(-n3cccc3)cc2)ccc1O	-5	-74	-69	5.9*	4.8*
Cc1ccsc1/C=N/NC(=O)C(=O)NCC(C)C	-3	2	1	5.6*	3
CN1/C(=C/C(=O)C2CC2)C(C)(C)c2ccccc21	-2	-76	-58	5.8*	5.1*
O=C(NC(=O)c1cccc(Cl)c1)OC[C@@H]1CCCN2CCCCC12 (stereo partly specified)	-3	1	1	0	nt
O=S1(=O)CC(N2CC=CC2)CN1Cc1cn(Cc2cccc(Cl)c2)nn1 (stereo unspecified)	-4	1	-3	1	nt
Cn1c(=O)c2c(nc(N/N=C/c3ccco3)n2C)n(C)c1=O	1	-15	-3	6.2*	6.8*
O=c1[nH]c(/C=C\c2cccs2)nc(O)c1[N+](=O)[O-]	-5	1	4	5.3*	3
Cc1nc(C(F)(F)F)ccc1C(=O)N1CCC1(C)C(=O)NS(=O)(=O)c1cccc(F)c1 (stereo unspecified)	3	3	0	-1	nt
COc1ccc(C(c2c(C)n(C)n(-c3ccccc3)c2=O)c2c(C)n(C)n(-c3ccccc3)c2=O)c(OC)c1OC	-1	-6	-2	0	nt
Cc1cc(/C=C(/C#N)c2nc3ccccc3[nH]2)c(C)n1-c1cc(C(=O)O)cc(C(=O)O)c1	-5	-145	-103	4.9*	3
CN(C)/N=C/c1ccc(P(c2ccc(/C=N/N(C)C)o2)c2ccc(/C=N/N(C)C)o2)o1	-7	6	6	5.4*	4
CCOC(=O)N1CCN(C(=O)c2cccn3c(=O)c4sccc4nc23)CC1	-1	i	i	5.7*	4
COC(=O)[C@]12C[C@H](CC(=O)N3CCCCC3)C(=O)N(Cc3ccc4c(c3)OCO4)C1=C[C@H](C(C)(C)C)O[C@@H]2C	nt	-3	-1	0	nt
COc1ccccc1CCn1cnc(-c2ccc(Cl)cc2)c1CC(C)C	nt	1	3	1	nt
